This note sets out measurements from PubChem BioAssay (NCATS).

For assay [1], the target named is Glucocorticoid receptor (Homo sapiens) (UniProt P04150). The assay can be described thus: GR-GFP Redistribution (AID 450;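 active means compounds whose dose series gives a full or clear partial fitted curve of increased nuclear translocation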; further: potency means the concentration at half of the fitted maximal effect). As to conditions: U2OS GR-GFP nuclear translocation, laser cytometry, 2 h.
Assay [2] has the same target. The assay can be described thus: GR-EFC Redistribution (AID 451; calls by dose curve; further: potency means the concentration at half of the fitted maximal effect). As to conditions: CHO-K1 GR-EFC translocation, beta-gal luminescence, 2 h. In outline:
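Translocation of GR-ED fusion to nuclear EA restores b-gal, read by luminescence after 1 h room-temperature detection. Engineered CHO-K1 biosensor cells, 1,000/well, exposed 2 h at 37 C to titrations up to 46 uM final.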

The target in assay [3] is Mitogen-activated protein kinase 10 (Mus musculus) (UniProt Q61831). The assay can be described thus: JNK3 AlphaScreen Assay (AID 530; active means well fitted curve in either direction with a large enough effect, not every such curve was filed as active;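 further: kinase came from lysate of stimulated human HepG2 cells; signal reports phosphorylation of biotinylated GST-cJun 1-79 at Ser73 with 10 µM ATP; on the % scale 0 is the no-effect control and ±100 the full control effect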). In outline: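 Room-temperature AlphaScreen kinase assay; pre-activated HepG2 lysate as JNK3 source, biotin-GST-cJun(1-79) substrate, 10 uM ATP, compound 15 min preincubation.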
Background: Bead proximity is the source of the signal in Alpha formats.

Assay [4] addresses 3',5'-cyclic-AMP phosphodiesterase 4B (Homo sapiens) (UniProt Q07343). The assay is described as follows: qHTS Assay for Inhibitors of PDE-IV (AID 607; active means well fitted activation curve with a large enough effect in the main read-out, with a control signal flat, not every such curve was filed as active; further: % of control where 0% means no effect). The method in brief: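 The readout is membrane depolarisation from a cAMP-sensing CNG channel, detected with a potential dye at ex 535/em 590. Cells were HEK293-derived (endogenous PDE-IV) at 1000 cells/well, titrated up to 22.9 uM final.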

Assay [5] in a line: qHTS Assay for Lipid Storage Modulators (AID 1519; calls by dose curve). As to conditions: Drosophila S3 cells, BODIPY lipid droplet/cell ratio, laser cytometry, cells loaded with oleic acid; for activity change, negative = inhibition: at 57.5 µM (top of the series). In outline:
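Cells seeded at 5,000 per well were treated with compounds over a concentration series and loaded with oleic acid (400 uM, as added). Lipid droplet fluorescence (488 nm excitation, 500-530 nm channel) was read by laser-scanning cytometry and normalized to 20 uM Triacsin C.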
(qHTS replaces the single test concentration by a dilution series.)

The target in assay [6] is Ubiquitin carboxyl-terminal hydrolase 1 (Homo sapiens) (UniProt O94782). The assay is described as follows: Inhibitors of USP1/UAF1: Pilot qHTS (AID 504865).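 Further: rhodamine fluorescence freed from ubiquitin-rhodamine substrate followed over time; top concentration of the series differs between compounds; on the % scale 0 is the no-effect control and ±100 the full control effect; nearly all actives have a fitted effect of over 35% in size.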 In outline: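 Deubiquitinase activity followed as kinetic rhodamine fluorescence release from 150 nM Ub-Rho. 1 nM USP1/UAF1 with compound, after 15 min room-temperature preincubation, in HEPES pH 7.8 buffer containing TCEP, EDTA, BSA and Tween-20.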
Sequence of Ubiquitin carboxyl-terminal hydrolase 1 (Homo sapiens) (O94782 whole entry, looked up): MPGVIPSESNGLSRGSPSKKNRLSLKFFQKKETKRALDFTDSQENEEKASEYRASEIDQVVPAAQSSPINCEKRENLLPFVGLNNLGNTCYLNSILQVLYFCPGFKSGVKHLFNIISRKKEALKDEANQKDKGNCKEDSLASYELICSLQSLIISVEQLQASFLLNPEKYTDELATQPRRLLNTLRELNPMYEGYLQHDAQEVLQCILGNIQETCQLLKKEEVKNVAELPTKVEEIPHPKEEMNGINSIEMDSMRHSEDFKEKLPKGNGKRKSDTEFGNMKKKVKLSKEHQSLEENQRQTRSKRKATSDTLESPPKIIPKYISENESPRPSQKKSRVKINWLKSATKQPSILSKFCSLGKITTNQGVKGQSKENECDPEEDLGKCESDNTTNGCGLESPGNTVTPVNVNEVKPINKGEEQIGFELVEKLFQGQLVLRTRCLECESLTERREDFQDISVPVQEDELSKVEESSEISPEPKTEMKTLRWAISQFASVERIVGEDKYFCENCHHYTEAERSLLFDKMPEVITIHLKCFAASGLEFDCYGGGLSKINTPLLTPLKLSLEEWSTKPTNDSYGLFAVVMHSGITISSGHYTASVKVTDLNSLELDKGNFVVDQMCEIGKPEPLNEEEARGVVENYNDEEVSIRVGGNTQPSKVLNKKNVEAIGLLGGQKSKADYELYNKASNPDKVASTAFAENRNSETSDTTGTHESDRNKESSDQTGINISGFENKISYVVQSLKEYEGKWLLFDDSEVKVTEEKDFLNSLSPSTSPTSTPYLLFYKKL

In assay [7] the target is DNA dC->dU-editing enzyme APOBEC-3G (Homo sapiens) (UniProt Q9HC16). The assay is described as follows: qHTS for inhibitors of Vif-A3G interactions: Validation (AID 588379). Further: 0% is about no effect. The method in brief: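 HeLa cells stably expressing Vif and A3G-eYFP, 700 cells/well, incubated overnight at 37 deg C, then exposed to compound overnight at 37 deg C. Inhibition of Vif-mediated degradation read as increased yellow fluorescence (Ex 488/Em 500-530) by laser-scanning cytometry.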
Sequence of DNA dC->dU-editing enzyme APOBEC-3G (Homo sapiens) (Q9HC16 whole entry, looked up): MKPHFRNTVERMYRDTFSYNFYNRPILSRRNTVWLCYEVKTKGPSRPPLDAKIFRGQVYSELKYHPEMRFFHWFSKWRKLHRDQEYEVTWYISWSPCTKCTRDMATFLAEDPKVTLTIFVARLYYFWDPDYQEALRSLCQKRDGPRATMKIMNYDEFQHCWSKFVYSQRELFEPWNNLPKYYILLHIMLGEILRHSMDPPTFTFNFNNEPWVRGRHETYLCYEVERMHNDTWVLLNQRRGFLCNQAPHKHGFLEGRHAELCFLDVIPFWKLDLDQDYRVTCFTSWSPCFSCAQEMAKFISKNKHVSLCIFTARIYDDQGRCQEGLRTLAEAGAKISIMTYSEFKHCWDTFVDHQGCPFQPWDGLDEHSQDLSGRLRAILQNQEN

In assay [8] the test system is Zika virus NS2B-NS3 protease. The assay is described as follows: Primary screen GU AMC qHTS for Zika virus inhibitors (AID 1347154).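 Further: 0% = no-inhibitor control and -100% = no-enzyme control; nearly all actives have a fitted effect of over 70% in size.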 The method in brief:
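Fluorogenic AMC-substrate cleavage by noncovalent NS2B-NS3 protease complex (25 nM, pH 8.0 Tris buffer with Tween 20) followed for 15 minutes at room temperature (~20% conversion). Percent inhibition from ex340/em450 signal change, fitted by 4-parameter Hill equation.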

For assay [9], the target named is Cytochrome P450 1A2 (Homo sapiens) (UniProt P05177). The assay is described as follows: p450-cyp1a2 (AID 410; calls by dose curve; further: potency means the concentration at half of the fitted maximal effect). In outline: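 Inhibition was calculated relative to 57 uM furafylline (full inhibition). The reaction used human CYP1A2 at 20nM with Luciferin-ME at its Km, 100uM, driven by an NADPH-regenerating system for 60 min at room temperature.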
Sequence of Cytochrome P450 1A2 (Homo sapiens) (P05177 whole entry, looked up): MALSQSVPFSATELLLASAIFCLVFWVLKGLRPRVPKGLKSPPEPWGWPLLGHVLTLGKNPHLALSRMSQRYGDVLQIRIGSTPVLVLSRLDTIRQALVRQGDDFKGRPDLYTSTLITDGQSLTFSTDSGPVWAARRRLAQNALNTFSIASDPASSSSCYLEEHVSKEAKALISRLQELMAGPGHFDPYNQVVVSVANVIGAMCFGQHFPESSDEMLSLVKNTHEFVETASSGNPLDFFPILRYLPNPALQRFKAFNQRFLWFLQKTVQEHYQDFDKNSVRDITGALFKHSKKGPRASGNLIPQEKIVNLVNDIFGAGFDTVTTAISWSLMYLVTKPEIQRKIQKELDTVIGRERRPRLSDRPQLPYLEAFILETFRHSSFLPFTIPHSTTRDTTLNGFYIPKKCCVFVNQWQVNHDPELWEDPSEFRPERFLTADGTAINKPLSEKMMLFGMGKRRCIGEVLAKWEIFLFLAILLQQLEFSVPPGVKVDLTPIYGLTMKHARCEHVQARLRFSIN
The target of assay [10] is Cytochrome P450 3A4 (Homo sapiens) (UniProt P08684). The assay can be described thus: qHTS Assay for Activators of Cytochrome P450 3A4 (AID 885). Further: nearly all actives have a fitted effect of over 65% in size. The method in brief: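 Steps: enzyme/substrate mix dispensed; compound added, 10 min RT; NADPH regeneration solution added, 60 min RT; luciferin detection buffer stops reaction; 20 min later luminescence measured.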
Assay [11] addresses Rap guanine nucleotide exchange factor 3 (Homo sapiens) (UniProt O95398). The assay is described as follows: Confirmatory qHTS for agonist of cAMP-regulated guanine nucleotide exchange factor 3 (EPAC1) (AID 1645881).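 Further: EPAC1 catalysed release of BODIPY-GDP from Rap1B seen as fluorescence loss; 100% = effect of cAMP agonist control; nearly all actives have a fitted effect of over 75% in size.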
Assay [12] addresses Rap guanine nucleotide exchange factor 4 (Homo sapiens) (UniProt Q8WZA2). The assay is described as follows: Confirmatory qHTS for agonist of cAMP-regulated guanine nucleotide exchange factor 4 (EPAC2) (AID 1645884).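 Further: nucleotide exchange releases bodipy-GDP from Rap1 and this lowers its fluorescence; on the % scale 0 is the no-effect control and ±100 the full control effect; nearly all actives have a fitted effect of over 65% in size.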
Assay [13] in a line: AP1 Signaling Pathway (AID 357; active means well fitted curve in either direction with a large enough effect, not every such curve was filed as active;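 further: ME-180 reporter cells stimulated with EGF at its EC50 level; on the % scale 0 is the no-effect control and ±100 the full control effect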). Conditions: ME-180 AP-1-bla reporter, EGF-induced, beta-lactamase ratio, 5 h; at 38 µM (top of the series). The method in brief:
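Modulation of EGF-driven AP-1 transcription was assessed with a beta-lactamase reporter in ME-180 cells. Compound and EC50 EGF were co-incubated 5 hours at 37 °C before 2.5-hour CCF4 loading at room temperature and dual-emission reading.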

Assay [14] is described as follows: NFAT Signaling Pathway (AID 444; active means well fitted curve in either direction with a large enough effect, not every such curve was filed as active;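 further: carbachol stimulus at about its EC50 of 1 µM final; on the % scale 0 is the no-effect control and ±100 the full control effect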). As to conditions: Jurkat NFAT-bla M1, carbachol, beta-lactamase ratio, 5 h; at 38 µM (top of the series). The method in brief: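 Read-out: CCF4 FRET ratio (460 nm/530 nm) after 1 h RT dye loading, used for %activity and AC50 from titration series. Cells: Jurkat NFAT-β-lactamase/M1 line, treated with compound plus 1 uM carbachol for 5 h, 37 °C.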

Assay [15] is described as follows: Stat Signaling Pathway (AID 446; active means well fitted curve in either direction with a large enough effect, not every such curve was filed as active;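 further: ME-180 cervical cancer cells given 40 pM IL-6 alongside compound; SIE-controlled beta-lactamase reporter measured as 460/530 nm FRET emission ratio; on the % scale 0 is the no-effect control and ±100 the full control effect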). As to conditions: ME-180 SIE beta-lactamase reporter, IL-6 stimulated, 5 h; at 38 µM (top of the series). The method in brief: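 Screening format detects activators and inhibitors alike: ME-180 SIE-bla cells stimulated at 40 pM IL-6 for 5 hrs with compound, then dual-emission beta-lactamase read at 405 nm excitation.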
For assay [16], the target named is Guanine nucleotide-binding protein G(i) subunit alpha-1 (Homo sapiens) (UniProt P63096). The assay is described as follows: qHTS Assay for Inhibitors of RGS12 GoLoco Motif Activity (Green Fluorophore) (AID 879).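 Further: 0% = labeled peptide with Gαi1 and full inhibition = labeled peptide alone without protein; negative values mean loss of peptide binding seen as reduced polarization.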 In outline: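 Fluorescence polarization assay: 50 nM Gαi1 with 10 nM FITC-labeled RGS12 GoLoco peptide in 10 mM Tris pH 7.5, 150 mM NaCl, 0.1 mM GDP, 0.05% NP40, 10 min at room temperature with compound.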
Sequence of Guanine nucleotide-binding protein G(i) subunit alpha-1 (Homo sapiens) (P63096 whole entry, looked up): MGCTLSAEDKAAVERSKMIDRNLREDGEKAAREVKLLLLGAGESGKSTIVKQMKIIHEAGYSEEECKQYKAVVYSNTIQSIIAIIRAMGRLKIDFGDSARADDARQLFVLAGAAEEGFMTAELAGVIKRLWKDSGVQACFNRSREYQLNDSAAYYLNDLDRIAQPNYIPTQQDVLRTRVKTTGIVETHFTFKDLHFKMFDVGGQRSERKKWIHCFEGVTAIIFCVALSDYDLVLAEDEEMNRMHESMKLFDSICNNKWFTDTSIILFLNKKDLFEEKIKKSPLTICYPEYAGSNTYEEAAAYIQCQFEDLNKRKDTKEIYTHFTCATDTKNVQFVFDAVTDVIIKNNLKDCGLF

Assay [17] in a line: qHTS Assay for Identification of Small Molecule Agonists for Thrombopoietin (TPO) Signaling Pathway (AID 917). Further: on the % scale 0 is the no-effect control and ±100 the full control effect. In outline:
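Reporter: GpIIb promoter–luciferase in murine Ba/F3 expressing human TPO receptor. Pre-starved of IL-3 overnight; compounds with 26 pM TPO, 24 hrs, 37 C/5% CO2; luminescence read.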

For assay [18], the target named is Pyruvate kinase (Leishmania mexicana) (UniProt Q27686). The assay can be described thus: qHTS Validation Assay for Inhibitors of Leishmania Mexicana Pyruvate Kinase (AID 945).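 Further: 0% = DMSO only neutral control wells.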 In outline: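 The enzyme is a highly purified E451W mutant of LmPYK used at 0.2 nM. It converts 0.5 mM PEP and 0.1 mM ADP over 1 h at room temperature; product ATP is quantified by luciferase luminescence relative to DMSO controls.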

The target in assay [19] is Pyruvate kinase PKM (Homo sapiens) (UniProt P14618). The assay is described as follows: qHTS Assay for Activators of Human Muscle Pyruvate Kinase (AID 954; active means well fitted curve in the direction sought with a large enough effect, not every such curve was filed as active;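 further: 0% = uninhibited enzyme and -100% = no enzyme or full thiadiazolimine inhibition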). In outline: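 Reaction: 0.1 nM purified PKM2 with 0.5 mM phosphoenolpyruvate and 0.1 mM ADP, room temperature, 1 h. Readout: luciferase-based ATP luminescence after stop reagent. Activators judged against a 0.3 nM enzyme column.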

Assay [20] concerns the target Alpha-galactosidase A (Homo sapiens) (UniProt P06280). The assay can be described thus: Counterscreen for Glucocerebrosidase Inhibitors: qHTS Assay for Human alpha-Galactosidase at pH 4.5 (AID 992). Further: 0% is about no effect. In outline:
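Concentration-response curves (0.7 nM to 77 uM final) were modeled with the Hill equation to give AC50. Reactions: 2 nM enzyme, 80 uM fluorogenic alpha-galactoside, pH 4.5 citric acid buffer, 20 min, room temperature.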
For orientation: The purpose of a counterscreen is to sort out artefacts and off-target activity.

The target of assay [21] is alpha-glucosidase (Oryza sativa, rice) (UniProt Q653V4). The assay can be described thus: Counterscreen for Glucocerebrosidase Inhibitors: qHTS Assay for Rice alpha-Glucosidase at pH 5.0 (AID 997).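 Further: 0% = full activity with enzyme and -100% = basal without enzyme.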 The method in brief: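 Rice alpha-glucosidase (4 nM final) with 400 uM 4-methylumbelliferyl-alpha-D-glucopyranoside in citrate buffer pH 5.0, 20 min at room temperature, stopped at pH 10; fluorescence 365/440 nm, compounds 0.7 nM–77 uM, AC50 from Hill fits.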

[22] abbreviates: measured here: cell count channel max response.
Setting [23] is: measured here: lipid channel max response.

Results filed as inconclusive are left out. Activity calls are given as the source filed them. Unless noted, the call rests on the fitted dose curve; in most records, active means well fitted curve in the direction sought with a large enough effect; inconclusive means small, poorly fitted or top-dose-only effect, or another doubt; inactive means no such curve, though single readings can be large; an effect the other way counts as inactive or inconclusive.

Sequence of Glucocorticoid receptor (Homo sapiens) (P04150 whole entry, looked up): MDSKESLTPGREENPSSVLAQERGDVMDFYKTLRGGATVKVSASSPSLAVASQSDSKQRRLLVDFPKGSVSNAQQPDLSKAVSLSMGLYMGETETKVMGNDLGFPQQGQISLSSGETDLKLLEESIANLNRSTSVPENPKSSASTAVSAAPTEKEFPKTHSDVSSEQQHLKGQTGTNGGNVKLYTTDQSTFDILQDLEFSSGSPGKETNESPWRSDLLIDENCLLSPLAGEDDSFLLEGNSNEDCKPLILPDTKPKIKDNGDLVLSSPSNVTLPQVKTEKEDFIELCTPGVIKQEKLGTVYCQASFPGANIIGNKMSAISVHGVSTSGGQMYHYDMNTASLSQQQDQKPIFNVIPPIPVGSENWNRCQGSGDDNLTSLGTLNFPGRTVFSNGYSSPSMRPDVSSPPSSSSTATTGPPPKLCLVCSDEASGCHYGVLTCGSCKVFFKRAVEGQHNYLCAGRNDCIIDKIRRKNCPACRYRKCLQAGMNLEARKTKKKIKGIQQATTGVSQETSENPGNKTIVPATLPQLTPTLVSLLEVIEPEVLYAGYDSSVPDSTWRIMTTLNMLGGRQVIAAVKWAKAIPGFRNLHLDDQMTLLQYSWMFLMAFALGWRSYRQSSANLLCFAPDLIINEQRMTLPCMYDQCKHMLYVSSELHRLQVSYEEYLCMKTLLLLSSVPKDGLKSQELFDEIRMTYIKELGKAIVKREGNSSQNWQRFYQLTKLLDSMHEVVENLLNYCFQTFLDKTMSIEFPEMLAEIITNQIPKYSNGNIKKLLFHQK
Sequence of 3',5'-cyclic-AMP phosphodiesterase 4B (Homo sapiens) (Q07343 whole entry, looked up): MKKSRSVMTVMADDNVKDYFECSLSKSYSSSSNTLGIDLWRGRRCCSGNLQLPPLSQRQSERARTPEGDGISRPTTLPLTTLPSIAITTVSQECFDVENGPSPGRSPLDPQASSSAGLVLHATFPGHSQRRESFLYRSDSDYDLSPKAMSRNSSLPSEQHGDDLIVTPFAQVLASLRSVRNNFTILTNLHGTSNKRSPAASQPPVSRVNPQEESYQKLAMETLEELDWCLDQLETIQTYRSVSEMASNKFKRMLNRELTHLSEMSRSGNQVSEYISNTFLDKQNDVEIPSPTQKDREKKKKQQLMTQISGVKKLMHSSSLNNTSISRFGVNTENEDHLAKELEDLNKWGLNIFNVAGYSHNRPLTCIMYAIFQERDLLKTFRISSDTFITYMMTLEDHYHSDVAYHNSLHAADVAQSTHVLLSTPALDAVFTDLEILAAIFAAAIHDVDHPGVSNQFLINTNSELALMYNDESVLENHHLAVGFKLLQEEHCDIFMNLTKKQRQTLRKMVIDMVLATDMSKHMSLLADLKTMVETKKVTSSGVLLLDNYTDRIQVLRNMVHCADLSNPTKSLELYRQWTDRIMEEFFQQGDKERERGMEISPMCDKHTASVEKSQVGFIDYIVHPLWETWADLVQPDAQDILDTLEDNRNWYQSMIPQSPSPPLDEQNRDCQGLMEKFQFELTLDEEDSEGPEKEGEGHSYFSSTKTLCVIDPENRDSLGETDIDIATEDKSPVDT
Sequence of Rap guanine nucleotide exchange factor 3 (Homo sapiens) (O95398 whole entry, looked up): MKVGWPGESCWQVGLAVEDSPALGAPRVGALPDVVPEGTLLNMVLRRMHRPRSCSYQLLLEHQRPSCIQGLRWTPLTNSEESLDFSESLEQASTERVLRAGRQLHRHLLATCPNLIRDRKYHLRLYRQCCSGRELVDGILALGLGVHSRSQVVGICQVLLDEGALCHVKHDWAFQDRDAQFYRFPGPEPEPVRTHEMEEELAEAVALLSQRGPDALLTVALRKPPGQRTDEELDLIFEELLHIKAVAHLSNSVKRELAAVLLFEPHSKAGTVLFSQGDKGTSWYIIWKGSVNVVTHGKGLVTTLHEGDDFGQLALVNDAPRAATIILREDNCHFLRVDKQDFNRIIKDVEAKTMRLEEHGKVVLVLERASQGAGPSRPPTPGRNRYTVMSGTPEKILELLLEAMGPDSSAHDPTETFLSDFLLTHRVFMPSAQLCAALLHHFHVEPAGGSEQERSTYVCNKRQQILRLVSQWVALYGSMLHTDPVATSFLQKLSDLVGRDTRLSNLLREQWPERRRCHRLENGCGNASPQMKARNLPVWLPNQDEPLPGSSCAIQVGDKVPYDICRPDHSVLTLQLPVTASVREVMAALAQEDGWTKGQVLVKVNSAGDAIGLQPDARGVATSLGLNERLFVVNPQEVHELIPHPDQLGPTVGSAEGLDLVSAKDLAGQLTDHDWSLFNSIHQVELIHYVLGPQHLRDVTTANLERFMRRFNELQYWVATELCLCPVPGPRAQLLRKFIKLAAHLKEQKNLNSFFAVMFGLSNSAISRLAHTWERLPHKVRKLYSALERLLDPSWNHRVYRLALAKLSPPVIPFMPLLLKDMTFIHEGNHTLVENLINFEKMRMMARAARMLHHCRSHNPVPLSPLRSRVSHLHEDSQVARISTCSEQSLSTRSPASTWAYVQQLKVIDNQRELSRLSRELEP
Sequence of Alpha-galactosidase A (Homo sapiens) (P06280 whole entry, looked up): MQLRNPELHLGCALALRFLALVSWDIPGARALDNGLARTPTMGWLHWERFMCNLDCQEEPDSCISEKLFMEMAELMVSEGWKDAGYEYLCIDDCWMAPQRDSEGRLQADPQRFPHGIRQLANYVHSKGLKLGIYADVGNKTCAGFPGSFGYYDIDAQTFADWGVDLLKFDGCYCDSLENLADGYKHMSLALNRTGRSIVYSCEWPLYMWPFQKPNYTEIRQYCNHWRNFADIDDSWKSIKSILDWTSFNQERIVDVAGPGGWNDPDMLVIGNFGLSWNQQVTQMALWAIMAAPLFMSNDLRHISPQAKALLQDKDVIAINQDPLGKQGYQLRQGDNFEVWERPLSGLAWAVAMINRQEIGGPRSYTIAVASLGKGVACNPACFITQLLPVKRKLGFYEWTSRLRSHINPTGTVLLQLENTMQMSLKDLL

For `c1ncc(CC2CCNCC2)[nH]1`, the Potency in assay [1] and in [2] was > 46 µM (inactive) in each case. Further, the Potency result in assay [3], in [4], in assay [6], in assay [7] and in [8] was “inactive” in each case. Besides, the activity change, negative = inhibition in assay [5] is 0.0288% (inactive). In addition, the max response in [5] (setting [22]) is -18.2%; in [5] (setting [23]) it was -15.8%.
For `C[C@H]1C=C2C=C[C@H](C)[C@H](CC[C@@H]3C[C@@H](O)CC(=O)O3)[C@H]2[C@@H](OC(=O)[C@@H](C)CCO)C1`, the figures for the Potency in [9] and in assay [2] were 31.6 µM (active) and > 46 µM (inactive), respectively. Also, the Potency result in assay [3], in assay [10], in [7] and in assay [8] was “inactive” each time. Further, the compound was classed as inactive in assay [11] and in [12].
Turning to `CN1[C@H](CC(=O)c2ccccc2)CCC[C@H]1C[C@H](O)c1ccccc1`, in assay [9], the Potency was 15.8 µM (active). In [5], the activity change, negative = inhibition is 4.17% (inactive). Besides, the max response in assay [5] (setting [22]) amounted to 24.7%; in assay [5] (setting [23]), 29.8%. Moreover, the Potency entry in assay [6], in assay [7] and in [8] was “inactive” each time.
As to `O=C(NC[C@H]1CCCCN1)c1cc(OCC(F)(F)F)ccc1OCC(F)(F)F`, the activity change, negative = inhibition in assay [13] was 4.16% (inactive); in [14], -11% (inactive). For the same compound, the activity, negative = inhibition in assay [15] was -13.8% (inactive). In addition, the Potency result in [3], in assay [4], in assay [17], in assay [18] and in assay [8] was “inactive” in each case. The compound was called inactive in [16], in assay [19], in [20] and in [21].
